Some test systems named below: SR leukemia; RPMI-8226 leukemia; OVCAR-8 ovarian; OVCAR-5 ovarian; OVCAR-4 ovarian; SK-OV-3 ovarian; IGROV1 ovarian; OVCAR-3 ovarian; HS 578T breast; NCI/ADR-RES ovarian.
Test in all cases: NCI-60 one-dose screen, 48 h (100 = growth as untreated, 0 = no growth, -100 = all killed)
Conditions in all cases: 10 µM unless noted

Consider 14 compounds from PubChem BioAssay (NCI).

Structures are written as SMILES. About 83,000 compounds went through this panel and 20% of them were active in at least one assay; those are over-represented in the sample as a whole.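 Single-dose data. Exposure time 48 hours. Values below 10 considered active.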 Values without a mark were called inactive. Active and inactive are the calls of the source.

Turning to `C=C1C(=O)O[C@H]2[C@H]1CC/C(Cn1cc(-c3cccc(Cl)c3)nn1)=C\CC[C@@]1(C)O[C@@H]21`, the growth in the assay with SR leukemia was -3.12% (active); with RPMI-8226 leukemia, -34% (active); with OVCAR-8 ovarian, -43.7% (active); in the assay with OVCAR-5 ovarian it was -36.7% (active); in the assay on OVCAR-4 ovarian, -71.3% (active); with SK-OV-3 ovarian it was 80.8%. Also, the growth is -50.4% (active) in the assay on IGROV1 ovarian, -92.8% (active) in the assay with OVCAR-3 ovarian, -0.629% (active) in the assay on HS 578T breast and 10.7% in the assay on NCI/ADR-RES ovarian.

Take `CC(=O)Nc1scc[n+]1Cc1ccccc1`: the growth in the assay on SR leukemia is 76.6%; with RPMI-8226 leukemia, 92.2%; in the assay on OVCAR-8 ovarian, 99.3%; in the assay with OVCAR-5 ovarian, 110%; in the assay on OVCAR-4 ovarian, 108%; in the assay with SK-OV-3 ovarian it was 99.5%. Besides, the growth in the assay with IGROV1 ovarian was 109%; in the assay on OVCAR-3 ovarian, 114%; with HS 578T breast it was 106%; in the assay on NCI/ADR-RES ovarian it was 102%.

For the compound `C=C1CC2(OC1=O)C(=O)N(CCCN1C(=O)C3(CC(=C)C(=O)O3)c3ccccc31)c1ccccc12` (stereo not given), the growth in the assay on SR leukemia was 3.74% (active); with RPMI-8226 leukemia, -33.3% (active); in the assay on OVCAR-8 ovarian, 11.6%; in the assay on OVCAR-5 ovarian, 21.9%; in the assay on OVCAR-4 ovarian, 25.2%; with SK-OV-3 ovarian, 111%. Further, the growth in the assay with IGROV1 ovarian is 35%; in the assay on OVCAR-3 ovarian it was -13% (active); with HS 578T breast it was 58.2%; with NCI/ADR-RES ovarian, 50%.

Take `CNC(=S)NNC(=O)C1CC1`: the growth with SR leukemia is 67.5%; in the assay with RPMI-8226 leukemia, 98.9%; in the assay on OVCAR-8 ovarian, 94.7%; with OVCAR-5 ovarian, 107%; in the assay with OVCAR-4 ovarian it was 113%; in the assay with SK-OV-3 ovarian, 105%. The growth in the assay with IGROV1 ovarian was 118%; in the assay on OVCAR-3 ovarian, 116%; in the assay with HS 578T breast, 112%; with NCI/ADR-RES ovarian it was 110%.

`O=C(CSc1nc2ccccc2[nH]1)c1ccc(N2CCOCC2)cc1`: the growth in the assay with SR leukemia is 129%; in the assay on RPMI-8226 leukemia it was 109%; with OVCAR-8 ovarian, 96%; with OVCAR-5 ovarian, 102%; in the assay with OVCAR-4 ovarian, 96.5%; with SK-OV-3 ovarian, 101%. Further, the growth in the assay on IGROV1 ovarian is 105%; in the assay with OVCAR-3 ovarian, 106%; in the assay with HS 578T breast, 99%; with NCI/ADR-RES ovarian, 91.9%.

In the case of `COc1ccc(-c2nc(SCCC(C)C)nc(Nc3ccc(F)c(Cl)c3)c2C#N)cc1`, the growth with SR leukemia is 57.3%; in the assay on RPMI-8226 leukemia, 95.5%; in the assay on OVCAR-8 ovarian, 65.8%; with OVCAR-5 ovarian, 102%; in the assay with OVCAR-4 ovarian it was -43.1% (active); in the assay on SK-OV-3 ovarian it was 96%. Also, the growth is 60.3% with IGROV1 ovarian, 57.3% with OVCAR-3 ovarian, 65% with HS 578T breast and 81.4% with NCI/ADR-RES ovarian.

As to `O=C(Nc1ccncc1)C(=O)c1cn(S(=O)(=O)c2ccc(Oc3ccccc3)cc2)c2ccccc12`, the growth with SR leukemia was 92.9%; in the assay on RPMI-8226 leukemia, 76.4%; in the assay on OVCAR-8 ovarian it was 99.3%; in the assay with OVCAR-5 ovarian it was 87.5%; with OVCAR-4 ovarian, 88.3%; in the assay with SK-OV-3 ovarian, 86.4%. The growth in the assay with IGROV1 ovarian is 82.7%; in the assay on OVCAR-3 ovarian, 112%; in the assay with HS 578T breast it was 92%; with NCI/ADR-RES ovarian, 92.5%.

For the compound `COc1ccc(-c2nc(/C=C3/C(=O)Nc4ccc(F)cc43)c3ccccn23)cc1`, the growth with SR leukemia is 79.1%; with RPMI-8226 leukemia it was 93.3%; in the assay on OVCAR-8 ovarian it was 98.5%; with OVCAR-5 ovarian, 133%; in the assay with OVCAR-4 ovarian, 101%; with SK-OV-3 ovarian it was 117%. In addition, the growth was 87.4% with IGROV1 ovarian, 114% in the assay on OVCAR-3 ovarian, 118% in the assay with HS 578T breast and 111% in the assay on NCI/ADR-RES ovarian.

Consider `CCN(CC)c1ccc2[nH]c3c(C(N)=O)cc(=O)c(=O)c=3oc2c1`, for which the growth with SR leukemia is 5.09% (active); with RPMI-8226 leukemia it was -1.62% (active); in the assay on OVCAR-8 ovarian, 0.295% (active); with OVCAR-5 ovarian, 15.1%; in the assay with OVCAR-4 ovarian, 2.07% (active); in the assay on SK-OV-3 ovarian it was 19.9%. For the same compound, the growth with IGROV1 ovarian was -44.4% (active); in the assay with OVCAR-3 ovarian, -35.9% (active); in the assay with HS 578T breast, 2.92% (active); with NCI/ADR-RES ovarian it was -0.316% (active).

For `O=C(O)c1cn(C2CC2)c2cc(N3CCN(C(=O)/C=C/c4ccc(Cl)cc4)CC3)c(F)cc2c1=O`, the growth in the assay on SR leukemia was 79.7%; with RPMI-8226 leukemia it was 70.7%; in the assay with OVCAR-8 ovarian it was 80.5%; in the assay with OVCAR-5 ovarian, 91%; with OVCAR-4 ovarian, 81%; with SK-OV-3 ovarian, 66.4%. Also, the growth in the assay on IGROV1 ovarian was 67.2%; with OVCAR-3 ovarian it was 78.8%; with HS 578T breast it was 65.4%; with NCI/ADR-RES ovarian it was 86.1%.

Consider `CC(C)CSc1nc(NN)c(C#N)c(-c2ccccc2)n1`, for which the growth in the assay with SR leukemia was 109%; in the assay with RPMI-8226 leukemia, 100%; in the assay on OVCAR-8 ovarian, 105%; in the assay on OVCAR-5 ovarian it was 104%; with OVCAR-4 ovarian, 86.9%; in the assay with SK-OV-3 ovarian, 100%. For the same compound, the growth in the assay with IGROV1 ovarian was 103%; in the assay on OVCAR-3 ovarian, 91%; in the assay with HS 578T breast it was 95.7%; with NCI/ADR-RES ovarian, 92.3%.

Turning to `O=C(c1ccccc1)C1OC1c1ccc([N+](=O)[O-])cc1` (stereo not given), the growth in the assay with SR leukemia is 33.6%; in the assay on RPMI-8226 leukemia, 55.9%; in the assay on OVCAR-8 ovarian, 68.9%; in the assay on OVCAR-5 ovarian it was 102%; in the assay with OVCAR-4 ovarian, 59.9%; with SK-OV-3 ovarian it was 97.3%. In addition, the growth in the assay on IGROV1 ovarian is 53.4%; in the assay with OVCAR-3 ovarian, 59.7%; with HS 578T breast, 88.8%; with NCI/ADR-RES ovarian it was 57.9%.

On to `CC(C)(C)n1cc(-c2ccnc(NCCNS(=O)(=O)c3ccc(C(F)(F)F)cc3)c2)c(-c2cccc(O)c2)n1`, for which the growth in the assay on SR leukemia was 8.04% (active); in the assay on RPMI-8226 leukemia, 4.88% (active); in the assay with OVCAR-8 ovarian, 58.5%; in the assay with OVCAR-5 ovarian, 72.2%; with OVCAR-4 ovarian, 50.5%; in the assay on SK-OV-3 ovarian it was 86.3%. For the same compound, the growth in the assay with IGROV1 ovarian is 71.4%; with OVCAR-3 ovarian, 68.1%; in the assay on HS 578T breast, 47.3%; in the assay on NCI/ADR-RES ovarian it was 56.7%.

Consider `COc1ccc(C(=O)N2NC(=O)/C(=C/c3cn(-c4ccccc4)nc3-c3ccccc3)N=C2c2ccccc2)cc1`, for which the growth in the assay on SR leukemia is 99.9%; in the assay on RPMI-8226 leukemia, 102%; with OVCAR-8 ovarian it was 105%; in the assay on OVCAR-5 ovarian, 111%; in the assay with OVCAR-4 ovarian, 101%; in the assay with SK-OV-3 ovarian it was 107%. Further, the growth with IGROV1 ovarian is 98.6%; in the assay on OVCAR-3 ovarian it was 115%; with HS 578T breast it was 97.3%; with NCI/ADR-RES ovarian, 106%.
